# Screening data as filed in PubChem BioAssay.
# Hits are enriched below; roughly 4.7% of the tested compounds scored in any of these assays.
# D1 ag: Allosteric Agonists of the Human D1 Dopamine Receptor: qHTS; HEK293 T-REx D1 cells, calcium flux, agonist mode; 360,000 tested, 1% active; D(1A) dopamine receptor (Homo sapiens), P21728; activation, % at 2 µM
# Target sequence (P21728 whole entry, looked up): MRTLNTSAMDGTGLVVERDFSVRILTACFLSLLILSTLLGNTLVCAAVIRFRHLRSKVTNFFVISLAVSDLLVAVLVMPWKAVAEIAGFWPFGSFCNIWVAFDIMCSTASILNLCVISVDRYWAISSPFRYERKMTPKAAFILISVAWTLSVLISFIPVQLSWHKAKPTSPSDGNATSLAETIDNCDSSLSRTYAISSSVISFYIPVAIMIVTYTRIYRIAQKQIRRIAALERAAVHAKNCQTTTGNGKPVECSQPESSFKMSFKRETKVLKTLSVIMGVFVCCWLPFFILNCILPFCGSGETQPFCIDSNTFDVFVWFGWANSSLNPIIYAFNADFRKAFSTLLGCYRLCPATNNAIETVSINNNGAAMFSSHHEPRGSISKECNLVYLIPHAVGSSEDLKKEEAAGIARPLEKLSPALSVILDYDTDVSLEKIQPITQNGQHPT
#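 Agonism was scored from calcium flux recorded over 180 s (1 read/s) after pintool compound addition, following a 10-cycle baseline. Cells were inducible force-coupled HEK293 TREx D1, plated overnight at 30 C and loaded with no-wash calcium dye.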
# TRHR enhancer: qHTS for Small Molecule Agonists and Allosteric Enhancers of Human TRH Receptor: Primary Screen for Enhancers; Thyrotropin-releasing hormone receptor (Homo sapiens), P34981; enhancement, % at 2 µM; AID 493056, 2011; 360,000 tested, 0.66% active; TRHR cells, fluo-8 calcium fluorescence, EC20 TRH enhancement; in the data active means enhancement above about 30%
#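 TRHR-expressing cells loaded with fluo-8 calcium dye were read kinetically (ex 480/em 530) during compound addition, then stimulated with an EC20 of TRH (10 nM final). Enhancement of the Gq-mediated intracellular calcium response was scored.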
# TRHR ag: qHTS for Small Molecule Agonists and Allosteric Enhancers of Human TRH Receptor: Primary Screen for Agonists; activation, % at 2 µM; 360,000 tested, 0.18% active; AID 493084, 2011; Thyrotropin-releasing hormone receptor (Homo sapiens), P34981; TRHR cells, calcium flux fluo-8, FDSS agonist mode
#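 TRHR-expressing cells, plated overnight in medium with 10% serum, were loaded with fluo-8 calcium dye at room temperature. After a 10 s baseline, library compound was pin-added and calcium release was recorded kinetically (ex 480/em 530) as agonist response.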
# D1 antag: Antagonist of Human D 1 Dopamine Receptor: qHTS; activity change, negative = inhibition, % at 10 µM; 360,000 tested, 3.2% active; D(1A) dopamine receptor (Homo sapiens), P21728; HEK293 TREx D1 cells, calcium flux, dopamine EC80; stronger effect = lower value; AID 504652, 2011; in the data active means activity change below about -30%
#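 Antagonism measured as reduced calcium response to an EC80 dopamine addition following 180 s compound pre-read; cells were inducible HEK293 Trex D1 plated overnight at 30 C, read kinetically at 1 cycle/sec.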
# D1 potentiator: Potentiators of Human D1 Dopamine Receptor: qHTS | D(1A) dopamine receptor (Homo sapiens), P21728 | HEK293 TREx D1 cells, calcium flux, dopamine EC20 potentiation | potentiation, % at 10 µM | 360,000 tested, 0.036% active; in the data active means potentiation above about 30%
# Hits are given with their value; . = inactive; / = not tested or not shown; ! = repeats disagree. Unless noted, no stated cut-off is given here; in the data, active means activation above about 30%; inactive means the rest.
SMILES,D1 ag,TRHR enhancer,TRHR ag,D1 antag,D1 potentiator
C=CCSC1=N/C(=C/c2ccsc2)C(=O)N1c1ccccc1,.,.,.,-58,.
Cc1ccc(CNC(=O)c2ccc3c(=O)c(O)c(-c4ccc(C)cc4)[nH]c3c2)cc1,.,.,.,-41,.
Cc1cc2c(s1)c1cnn(Cc3ccc(C(=O)O)cc3)c(=O)c1n2C,.,.,.,.,.
Cc1ccc(-c2nc3c(C)cccn3c2Nc2ccccc2C)s1,.,.,.,.,.
CC(NC(=O)Nc1ccc(Cl)c(Cl)c1)C(c1ccccc1)N1CCOCC1 (centres undefined),157.9,.,.,.,.
Cn1c2c(c(=O)n(C)c1=O)C(c1cccc(O)c1)CC(=O)N2 (centres undefined),.,.,.,.,.
CCOC(=O)C1(CCOc2ccccc2)CCN(Cc2ccc3c(c2)OCCO3)CC1,.,.,.,-43,.
O=C(/C=C/c1ccc(Cl)cc1)N1CCN(c2ncccn2)CC1,.,.,.,.,.
O=C(c1cc(-c2ccc(Br)cc2)n[nH]1)N1CCN(S(=O)(=O)c2ccc(Br)s2)CC1,.,.,.,.,.
O=C(NCCN1CCN(c2ccccc2)CC1)Nc1ccc(Cl)cc1,30.0,.,.,-32.4,.
CC(C)c1nc2ccc(C(=O)NCCCN3CCN(c4cccc(Cl)c4)CC3)cc2o1,.,.,.,-45.1,.
COc1ccc(-c2noc(CN(C(=O)c3cccs3)C(C)C)n2)cc1,37,.,.,.,.
Cc1ccc(C(=O)N2CCN(c3ccc(NC(=O)c4cccnc4)cc3)CC2)cc1,.,.,.,-31,.
CCC(C)NCCOCCOc1ccc(Cl)c(C)c1C (centres undefined),33.9,.,.,.,.
Cc1cc(Cl)ccc1NC(=O)CCCn1nc(C)c2c(C)n(-c3ccccc3)nc2c1=O,.,.,.,-32,.
CCC(=O)c1ccc(OCC(=O)OCC(=O)NCCC2=CCCCC2)cc1,.,.,.,-31,.
CC(=O)NCCCc1nc2ccccc2n1Cc1ccccc1C,42,.,.,.,.
O=c1c(Cl)c(Cl)cnn1Cc1nnc(-c2ccccc2Br)o1,236,39,.,.,.
Cc1ccc(CNC(=O)C2CCC(=O)N2Cc2ccc(C)cc2)cc1 (centres undefined),.,.,.,-40,.
CCCCN(C)CCCNC(=O)C1CCN(S(=O)(=O)CCC)CC1,.,.,.,.,.
O=C(COc1ccc2c(c1)OCO2)Nc1cccc(F)c1,.,.,.,-44,/
CCCC(=O)Nc1nnc(SCc2cc(=O)n3ccccc3n2)s1,.,.,.,.,.
COCCCc1cc(F)c(S(=O)(=O)N2CCN(S(=O)(=O)c3ccc4c(c3)OCCO4)CC2)cc1F,.,.,.,.,.
COc1ccc(NC(=O)CC2C(=O)N(c3ccc(OC)cc3)C(=O)N2CCC2=CCCCC2)cc1 (centres undefined),.,.,.,-31,.
O=C(O)c1nnn(-c2ccc([N+](=O)[O-])cc2)c1-c1ccccc1,.,.,.,-42,.
SMILES,D1 ag,TRHR enhancer,TRHR ag,D1 antag,D1 potentiator
Cc1cccc(OCc2nnc(SCC(=O)Nc3cccc(C(=O)N4CCOCC4)c3)n2C)c1C,.,.,.,-42,.
CCOC(=O)c1c(NC(=O)c2ccc(S(=O)(=O)N(CCOC)CCOC)cc2)sc2c1CC(C)(C)NC2(C)C,.,.,.,.,.
O=[N+]([O-])c1cc(CSC2=NCCN2)ccc1O,.,.,.,-55,.
Cc1cccc(NC(=O)CSc2nnc(-c3ccco3)o2)c1C,.,.,.,.,.
COc1cccc(C(=O)Nc2ccccc2OCc2cc(=O)n3cc(C)ccc3n2)c1,.,.,.,.,.
N#Cc1cccc(Nc2ncnc3c2cnn3-c2cccc(Cl)c2)c1,.,.,.,-49,.
Cc1ccc(Cn2c(SCCN3CCCCC3)nc3c2c(=O)[nH]c(=O)n3C)cc1,.,.,.,-43,.
CCCOc1ccc(CNC(=O)C2CCN(C(=O)N3CCOc4ccccc43)CC2)cc1,.,.,.,-32.0,.
Cc1cc(Br)ccc1NC(=O)CN1C(=O)C2C3CC(c4ccccc4)C(C3)C2C1=O (centres undefined),.,.,.,-39,.
CCOC(=O)c1ccc(NS(=O)(=O)c2cc(Br)cc3c2N(C(C)=O)C(C)C3)cc1 (centres undefined),.,.,.,.,.
CC(=O)Nc1cccc(C(=O)NCc2ccc3c(c2)CCN3C(=O)c2ccc(F)cc2)c1,.,.,.,.,.
CC(C)(C)c1ccc(S(=O)(=O)NC(Cc2ccccc2)C(=O)O)cc1 (centres undefined),.,.,.,-32,.
Cc1nnc(SCc2ccc(F)cc2)s1,.,.,.,.,.
COc1ccc(NC(=O)c2oc3ccccc3c2NC(=O)COc2ccc(F)cc2)c(OC)c1,.,39,.,.,.
Cc1ccc(C(=O)Nc2ccc3c(c2)CCC3)cc1,.,35.1,.,.,.
CCOC(=O)c1noc2ncn(Cc3ccc([N+](=O)[O-])cc3)c(=O)c12,.,.,.,.,.
CCOc1ccc(CCNC(=O)CCn2c(=O)c3cccn3c3ccc(F)cc32)cc1OCC,.,.,.,.,.
COc1ccc(C2(C)NC(=O)N(CC3CCCCC3)C2=O)cc1 (centres undefined),.,.,.,-52,.
CCOc1ccccc1CNC(=O)C1CCN(S(=O)(=O)c2ccc3c(ccn3C)c2)CC1,.,.,.,.,.
Cc1cccc(-c2nc3c4ccccc4n(CC(=O)Nc4cccc(F)c4)c(=O)n3n2)c1,.,.,.,/,.
COc1ccc(-c2csc(C)n2)cc1,.,.,.,.,.
CC(=O)c1ccc(OCc2cc(C(=O)N(C)Cc3ccccn3)no2)cc1,.,.,.,-73.5,.
O=[S+]([O-])(c1ccc2c(c1)OCCO2)N1CCN([S+](=O)([O-])c2ccccc2Br)CC1,.,.,.,.,.
Cc1ccc(NC(=O)COc2ccccc2C#N)cc1S(=O)(=O)N1CCCCCC1,.,.,.,.,.
CCc1ccc(-n2c(=O)c3cccnc3n2CC(=O)NCc2ccc(C)cc2)cc1,.,.,.,.,.
CCOc1nc(Nc2ccc(OC)cc2OC)nc(OCC)n1,.,.,.,-31,.
COc1ccc(CN/C(C)=C(/C#N)C(N)=O)cc1OC,.,.,.,-66,.
